PubChem BioAssay (NCI)
The panel holds about 83,000 compounds, 20% with a hit somewhere; the sample as a whole holds those more often.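 Interpretation: 100, growth as untreated; towards 0, rising growth inhibition; 0, no net growth; 0 to -100, cell death. Compounds scoring below 10 were considered active.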 The source made the active and inactive calls.

How the values were obtained:
Experiment in all cases: NCI-60 one-dose screen, 48 h (100 = growth as untreated, 0 = no growth, -100 = all killed)
Details in all cases: 10 µM unless noted
[1] = test system: DU-145 prostate
[2] = test system: K-562 leukemia
[3] = test system: MALME-3M melanoma
[4] = test system: MDA-MB-231 breast
[5] = test system: RXF 393 renal
[6] = test system: SF-268 CNS
[7] = test system: SF-295 CNS
[8] = test system: SF-539 CNS
[9] = test system: UACC-257 melanoma
[10] = test system: M14 melanoma
[11] = test system: HCT-15 colon
[12] = test system: HT29 colon
[13] = test system: SNB-75 CNS
[14] = test system: SNB-19 CNS
[15] = test system: U251 CNS
[16] = test system: PC-3 prostate
[17] = test system: SK-MEL-5 melanoma
[18] = test system: UACC-62 melanoma
[19] = test system: LOX IMVI melanoma
[20] = test system: SK-MEL-28 melanoma

Measured: growth

COc1cc(OCc2cccc(-c3ccc4c(c3)OCCO4)c2C)cc(OC)c1C=O
inactive: [1] 77.8% | [2] 29.9% | [3] 58.9% | [4] 64.8% | [5] 74.2% | [6] 70.3% | [7] 72.1% | [8] 77.9% | [9] 42.3% | [10] 59.2% | [11] 60.1% | [12] 67.6% | [13] 81.2% | [14] 72.7% | [15] 85.6% | [16] 65.5% | [18] 38% | [19] 58.7% | [20] 67.1%
active: [17] -9.95%

O=C1CC2C=CCN2C=C1NC(=O)c1ccccc1 (stereo not given)
inactive: [1] 103% | [2] 92.7% | [3] 93.9% | [4] 112% | [5] 105% | [6] 98.7% | [7] 98% | [8] 107% | [9] 99.8% | [10] 98.8% | [11] 100% | [12] 97.9% | [13] 96.8% | [14] 108% | [15] 97.2% | [16] 99.7% | [17] 100% | [18] 109% | [19] 99.3% | [20] 103%

CN(C)CC1C(=O)O[C@H]2[C@H]1CC/C(COC(=O)NCc1ccc(Cn3c(=O)sn(CCCI)c3=O)cc1)=C\CC[C@@]1(C)O[C@@H]21 (stereo not given in full)
inactive: [4] 60.4% | [6] 57.7% | [7] 96.8% | [8] 24.4% | [13] 71.8% | [14] 89.9% | [15] 84.7% | [16] 66.5% | [17] 64.2% | [18] 15.9%
active: [1] -69.8% | [2] -0.241% | [3] -75.6% | [5] -87% | [9] -39.8% | [10] -56.7% | [11] 5.27% | [12] -80.4% | [19] -75.8% | [20] -80.3%

Cc1[nH]c(C(=O)Nc2ccc(C(N)=O)cc2OC(C)C)c(Cl)c1Cl
inactive: [1] 101% | [2] 79.9% | [3] 101% | [4] 91.4% | [5] 133% | [6] 97.5% | [7] 104% | [8] 92.8% | [9] 106% | [10] 108% | [11] 96.1% | [12] 111% | [13] 93.3% | [14] 99% | [15] 98.2% | [16] 99.3% | [17] 99.3% | [18] 106% | [19] 96.1% | [20] 106%

COc1ccc(/C=N/NC(=O)Cn2nnc3ccccc32)cc1
inactive: [1] 117% | [2] 93% | [3] 103% | [4] 107% | [5] 93.7% | [6] 85.5% | [7] 103% | [8] 105% | [9] 95.2% | [10] 109% | [11] 104% | [12] 105% | [13] 90.6% | [14] 101% | [15] 102% | [16] 95.9% | [17] 110% | [18] 84.6% | [19] 106% | [20] 102%

Clc1ccc2c(NCCCn3cnc4c(N5CCCC5)nc(Cl)nc43)ccnc2c1
inactive: [1] 106% | [2] 90.4% | [3] 101% | [4] 89.8% | [5] 123% | [6] 94.4% | [7] 101% | [8] 99.1% | [9] 102% | [10] 93.9% | [11] 95.5% | [12] 100% | [13] 86.3% | [14] 103% | [15] 99.8% | [16] 91.9% | [17] 99.7% | [18] 101% | [19] 90.2% | [20] 107%

COc1cc(CNC(=O)CCCC/C=C/C(C)C)ccc1OCc1cn(-c2cccc([N+](=O)[O-])c2)nn1
inactive: [1] 109% | [2] 81.5% | [3] 103% | [4] 88.4% | [5] 92.7% | [6] 92.3% | [7] 104% | [8] 94.4% | [9] 94.4% | [10] 93.5% | [11] 77.9% | [12] 88.9% | [13] 92% | [14] 68.2% | [15] 85.3% | [16] 82.2% | [17] 93.2% | [18] 70.1% | [19] 92.9% | [20] 106%

C#CCOc1cccc(-c2ncnc3cc(NC(=O)CCl)ccc23)c1
active: [2] 2.03% | [3] -78.8% | [4] -36.4% | [5] -87.9% | [6] -42.2% | [8] -43.9% | [10] -52.3% | [11] -32.9% | [12] -70.7% | [14] 7.8% | [15] -93.7% | [16] -15.9% | [17] -86% | [18] -41.7% | [19] -83.7%
inactive: [1] 13.9% | [7] 34.4% | [9] 42.8% | [13] 18% | [20] 20.2%

COC(=O)c1cc(-c2ccc(OC)c(OC)c2)[nH]c1N/N=C/c1c(Cl)cccc1Cl
inactive: [1] 21.2% | [2] 19.9% | [3] 46.8% | [4] 41.1% | [6] 43.6% | [9] 49.3% | [11] 28.4% | [12] 13.7% | [14] 36.1% | [15] 30.2% | [16] 26.3% | [17] 12.7% | [18] 38.2% | [19] 39.3% | [20] 56.4%
active: [5] -10.4% | [7] -0.264% | [8] -15.2% | [10] 0.331% | [13] 4.55%

Cn1nc(-c2ccc(Cl)cc2)nc2c(=O)n(C)c(=O)nc1-2
active: [1] -97.5% | [2] -52.7% | [3] -90.1% | [4] -24.9% | [5] -30.8% | [6] -19.8% | [7] -29.6% | [8] -99.2% | [9] -83.4% | [10] -91.9% | [11] -67.5% | [12] -77.3% | [13] -100% | [14] -84.5% | [15] -82.6% | [17] -98.5% | [18] -55.2% | [19] -58.6% | [20] -64.4%
inactive: [16] 16.6%

Nc1ccc(Cl)c2c(=O)c3ccccc3[nH]c12
inactive: [1] 94.1% | [2] 83.5% | [3] 109% | [4] 91.5% | [5] 80.4% | [6] 92.9% | [7] 76.4% | [8] 83.5% | [9] 74.7% | [10] 91.1% | [11] 83.1% | [12] 100% | [13] 84.2% | [14] 88.5% | [15] 92.2% | [16] 76.6% | [17] 53.1% | [18] 93.6% | [19] 71.4% | [20] 113%

O=C(O)c1nn(-c2ccc(Cl)cc2)nc1N1CCCC1
inactive: [1] 91.3% | [2] 87.2% | [3] 90% | [4] 101% | [5] 85.4% | [6] 98.3% | [7] 90.5% | [8] 96.1% | [9] 94.7% | [10] 96.7% | [11] 92.2% | [12] 104% | [13] 85.7% | [14] 103% | [15] 92.3% | [16] 95.4% | [17] 96.4% | [18] 99.6% | [19] 93.6% | [20] 105%

CCCCCCC/C=N/NC(=O)c1ccc(-n2cc(-c3ccccc3)nn2)cc1
inactive: [1] 96.1% | [2] 79.7% | [3] 78.1% | [4] 74.3% | [5] 83.5% | [6] 90.1% | [7] 87.8% | [8] 96.5% | [9] 100% | [10] 80.7% | [11] 73.6% | [12] 101% | [13] 86.3% | [14] 100% | [15] 98.3% | [16] 74.8% | [17] 94.9% | [18] 61.9% | [19] 59.5% | [20] 98.3%

Cc1c2cnccc2c(C)c2c1c1cc(C(=O)O)ccc1n2C
active: [1] 4.3% | [2] 9.3% | [3] -31.8% | [4] 3.08% | [5] -72.1% | [6] 0.973% | [7] -2.38% | [8] -24.5% | [9] -31.4% | [10] -0.906% | [11] 1.03% | [12] 7.11% | [13] -7.4% | [14] 2.23% | [15] 0.0209% | [17] -84.7% | [18] -55% | [19] -27.1% | [20] -27.4%
inactive: [16] 10.4%

O=C(Nc1cccc2c1C(=O)c1cccc(NC(=O)c3ccc(C(=O)Nc4cccc5c4C(=O)c4cccc(NC(=O)c6ccccc6)c4C5=O)cc3)c1C2=O)c1ccccc1
inactive: [1] 115% | [2] 93.5% | [3] 101% | [4] 90.4% | [5] 103% | [6] 109% | [7] 108% | [8] 104% | [9] 95.1% | [10] 113% | [11] 105% | [12] 112% | [13] 89.7% | [14] 105% | [15] 101% | [16] 87.7% | [17] 105% | [18] 89% | [19] 102% | [20] 103%
